Here are results for 13 molecules from PubChem BioAssay (NCI).

Some test systems named below: NCI-H23 lung; NCI-H226 lung; NCI-H322M lung; HOP-62 NSCLC; NCI-H460 lung; HOP-92 NSCLC; NCI-H522 lung; A549/ATCC NSCLC; 786-0 renal; COLO 205 colon.
Test in all cases: NCI-60 one-dose screen, 48 h (100 = growth as untreated, 0 = no growth, -100 = all killed)
What all share (settings): 10 µM unless noted

Each structure is given as a SMILES string. This is part of a sample that, as a whole, favours compounds with a hit. Of some 83,000 tested, about 20% had one in any assay.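 Note: values are percent growth. 100 is the growth of untreated cells, values between 100 and 0 indicate rising inhibition; between -100 and 0 indicates cell death.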 Unmarked numbers belong to inactive results. Activity calls are given as the source filed them. The calls were made as follows: active = growth percent below 10; inactive = the rest.

Take `O=C(Nc1nc2ccc([N+](=O)[O-])cc2s1)Nc1ccc(Cl)cc1Cl`: the growth was 18.2% in the assay on NCI-H23 lung; 61.1% with NCI-H226 lung; 72.2% with NCI-H322M lung; 39.8% with HOP-62 NSCLC; 27.6% in the assay with NCI-H460 lung; 29.1% in the assay on HOP-92 NSCLC. Moreover, the growth was 20.3% in the assay with NCI-H522 lung, 55.8% in the assay with A549/ATCC NSCLC, 19.6% in the assay on 786-0 renal and 74.7% in the assay with COLO 205 colon.

For the molecule `O=C1NC(=NC23CC4CC(CC(C4)C2)C3)N/C1=C\c1ccc2ncccc2c1`, the growth in the assay with NCI-H23 lung is -15.2% (active); in the assay on NCI-H226 lung it was -38.5% (active); with NCI-H322M lung, 22.6%; with HOP-62 NSCLC, -64.4% (active); in the assay on NCI-H460 lung it was -68.8% (active); with HOP-92 NSCLC it was -11.7% (active). The growth with NCI-H522 lung is -37% (active); in the assay with A549/ATCC NSCLC, -46.3% (active); in the assay on 786-0 renal, -51% (active); with COLO 205 colon, 19.5%.

On to `COc1ccc(Nc2ncnc3sc4c(c23)CCN(Cc2ccccc2)C4)cc1`, for which the growth in the assay on NCI-H23 lung was 91.8%; in the assay with NCI-H226 lung it was 84.3%; in the assay on NCI-H322M lung, 93.7%; in the assay with HOP-62 NSCLC, 81.9%; in the assay with NCI-H460 lung it was 71%; with HOP-92 NSCLC, 85.7%. The growth in the assay on NCI-H522 lung was 63.2%; in the assay on A549/ATCC NSCLC, 77.3%; in the assay on 786-0 renal it was 76.4%; with COLO 205 colon, 106%.

Take `N#CCc1nnc(NC(=O)c2ccc(-n3c(=O)[nH]c4ccccc4c3=O)cc2)s1`: the growth in the assay on NCI-H23 lung was 93%; in the assay on NCI-H226 lung it was 106%; with NCI-H322M lung, 101%; in the assay on HOP-62 NSCLC, 101%; in the assay with NCI-H460 lung, 100%; with HOP-92 NSCLC, 98.1%. Further, the growth in the assay with NCI-H522 lung is 89.3%; in the assay on A549/ATCC NSCLC, 105%; in the assay on 786-0 renal, 106%; in the assay on COLO 205 colon it was 105%.

For `COc1ccc2c(c1)C(Sc1ccc(F)cc1)c1c(nc(N)c(C#N)c1N)O2` (stereo not given), the growth in the assay on NCI-H23 lung was 90.7%; with NCI-H226 lung it was 90.9%; with NCI-H322M lung, 94.4%; in the assay on HOP-62 NSCLC, 111%; with NCI-H460 lung, 95.7%; in the assay on HOP-92 NSCLC it was 116%. Further, the growth in the assay on NCI-H522 lung was 78.9%; with A549/ATCC NSCLC, 96.2%; in the assay with 786-0 renal, 80.7%; in the assay on COLO 205 colon, 104%.

Consider `CCOc1ccc2[nH]c(=O)c(C(c3nnnn3CC3CCCO3)N3CCN(Cc4ccccc4)CC3)cc2c1` (stereo not given), for which the growth was 76.6% with NCI-H23 lung; 73.6% in the assay on NCI-H226 lung; 101% with NCI-H322M lung; 102% with HOP-62 NSCLC; 84.7% with NCI-H460 lung; 54% with HOP-92 NSCLC. Moreover, the growth in the assay on NCI-H522 lung was 84.7%; in the assay with A549/ATCC NSCLC, 92.7%; with 786-0 renal it was 41.7%; with COLO 205 colon it was 106%.

For the molecule `O=C1N/C(=N\c2nccs2)S/C1=C\c1ccc([N+](=O)[O-])cc1`, the growth is 32.7% with NCI-H23 lung; 6.47% (active) in the assay on NCI-H226 lung; 23.2% with NCI-H322M lung; 37.4% with HOP-62 NSCLC; 8.33% (active) in the assay with NCI-H460 lung; 16.7% in the assay with HOP-92 NSCLC. In addition, the growth in the assay with NCI-H522 lung was -1.75% (active); with A549/ATCC NSCLC, 9.8% (active); in the assay with 786-0 renal it was 19.7%; with COLO 205 colon, 23.2%.

As to `OC1CCC(Cn2c(C(F)(F)F)cc3c(Cl)ncnc32)CC1` (stereo not given), the growth with NCI-H23 lung is -26% (active); in the assay on NCI-H226 lung, 64.4%; in the assay with NCI-H322M lung it was -13.9% (active); in the assay with HOP-62 NSCLC, 13.3%; with NCI-H460 lung, -43.6% (active); in the assay with HOP-92 NSCLC, 78.2%. In addition, the growth in the assay with NCI-H522 lung is -81.3% (active); with A549/ATCC NSCLC, 94%; in the assay with 786-0 renal it was 92.7%; with COLO 205 colon, 60.2%.

Consider `CN(C)c1nc(NCCNS(=O)(=O)c2ccc(C(=O)/C=C/c3ccc(Cl)cc3)cc2)nc(N2CCOCC2)n1`, for which the growth with NCI-H23 lung was 9.4% (active); in the assay with NCI-H226 lung, 74.9%; in the assay on NCI-H322M lung, 81.2%; in the assay on HOP-62 NSCLC, 74.8%; in the assay with NCI-H460 lung, 50.7%; in the assay with HOP-92 NSCLC it was 67.9%. Further, the growth is 25% in the assay with NCI-H522 lung, 12% with A549/ATCC NSCLC, -41.6% (active) with 786-0 renal and 21.1% in the assay on COLO 205 colon.

`Cc1ccc(C2CC(c3ccc(NC(=O)Nc4ccccc4)cc3)=NN2c2ccc(S(C)(=O)=O)cc2)cc1` (stereo not given): the growth in the assay on NCI-H23 lung was -69.1% (active); with NCI-H226 lung, -39.2% (active); in the assay on NCI-H322M lung, 6.06% (active); in the assay on HOP-62 NSCLC, -39.8% (active); with NCI-H460 lung, -5.89% (active); in the assay on HOP-92 NSCLC, -50.4% (active). For the same molecule, the growth was -23.7% (active) in the assay with NCI-H522 lung, 4.89% (active) in the assay with A549/ATCC NSCLC, -31.6% (active) in the assay with 786-0 renal and -43.4% (active) with COLO 205 colon.

For the molecule `COc1cccc(NC(=O)c2ccc(NC(=O)CCl)s2)c1`, the growth was 11.9% in the assay on NCI-H23 lung; 61.5% in the assay on NCI-H226 lung; 101% with NCI-H322M lung; 64.2% with HOP-62 NSCLC; 12.1% in the assay with NCI-H460 lung; 85.9% in the assay with HOP-92 NSCLC. For the same molecule, the growth with NCI-H522 lung was -79.7% (active); with A549/ATCC NSCLC it was 39.7%; in the assay on 786-0 renal it was -86.8% (active); in the assay with COLO 205 colon, 40.2%.

As for `COc1ccc(-c2nc3ccccc3n2CC(=O)N=Nc2c(O)[nH]c3ccc(Br)cc23)cc1`, the growth in the assay with NCI-H23 lung is 78.8%; in the assay with NCI-H226 lung, 100%; in the assay with NCI-H322M lung, 103%; in the assay on HOP-62 NSCLC it was 69.8%; in the assay with NCI-H460 lung it was 80.6%; with HOP-92 NSCLC, 79.8%. Besides, the growth was 67.4% in the assay on NCI-H522 lung, 98.2% in the assay on A549/ATCC NSCLC, 97.3% with 786-0 renal and 83% with COLO 205 colon.

As for `CCC(=O)c1c2c(c3ccc4c5ccccc5ccc4n13)C(=O)c1ccccc1C2=O`, the growth in the assay on NCI-H23 lung is 44.5%; in the assay with NCI-H226 lung, 45.7%; with NCI-H322M lung, 59.1%; with HOP-62 NSCLC, 81.7%; with NCI-H460 lung it was 6.66% (active); in the assay with HOP-92 NSCLC, 117%. In addition, the growth was 86.8% in the assay with NCI-H522 lung, 31.7% in the assay on A549/ATCC NSCLC, 96.4% in the assay on 786-0 renal and 75.8% with COLO 205 colon.
